Records with an inconclusive call do not appear. Calls of active or inactive are those of the source. How the source made its calls, unless noted: active means hit-call score of the fitted dose curve at least 0.9, where 1 is the maximum; inactive means score below 0.9.
How the values were obtained:
[1] = ACEA_ER_80hr: ACEA Biosciences xCELLigence Real-Time Cell Analysis on Estrogen Receptor Agonism for Proliferation (AID 2282667; active means hit-call score of the fitted dose curve at least 0.9, where 1 is the maximum); details: T47D proliferation, impedance (xCELLigence), 80 h
Summary of the method: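 Cell-growth kinetics were measured by impedance in T47D cells treated continuously with compound (top 100 uM final, 1:4 steps, 8 points). Activity at 80 h was scored as signal gain over the DMSO baseline.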

[2] = target: CCAAT/enhancer-binding protein beta (Homo sapiens) (UniProt P17676); assay: ATG_C_EBP_CIS: Attagene CIS-FACTORIAL HepG2 Assay for human CCAAT/Enhancer Binding Protein (C/EBP) beta (AID 2282927); details: HepG2 Attagene cis-factorial transcription factor reporter; actives raise or lower the signal
Summary of the method: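 Chemical-treated HepG2 cells (24 h) bearing cis-regulated reporter constructs were processed for total RNA, then reverse transcription, PCR amplification, fluorescent primer extension and fragment analysis; gain- and loss-of-signal were fitted against DMSO.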

[3] = ATG_CMV_CIS: Attagene CIS-FACTORIAL HepG2 Assay for human CMV (Internal Marker) (AID 2282928); details: HepG2 CMV promoter reporter, transcription factor profiling; actives raise or lower the signal;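 further: endpoint acts as a background internal control marker rather than a target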
Summary of the method: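 HepG2 cells transiently transfected with multiple cis-regulated reporter units; 24 h compound exposure. Reporter mRNA quantified by RT-PCR, 6-FAM primer-extension labeling, HpaI digestion and capillary electrophoresis; bidirectional fitting against DMSO baseline.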

[4] = ATG_DR4_LXR_CIS: Attagene CIS-FACTORIAL HepG2 Assay for human Liver X Receptor (LXR), DR4 submotif (AID 2282929); details: HepG2 Attagene DR4 cis-reporter, mRNA transcription; actives raise or lower the signal
Summary of the method: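 HepG2, transient MRTU transfection, cis-element (DR4) promoter; 24 h compound exposure; total RNA → oligo(dT) RT → PCR → 6-FAM primer extension → HpaI cut → CE. Gain/loss vs DMSO, bidirectional fit.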

[5] = target: Aryl hydrocarbon receptor (Homo sapiens) (UniProt P35869); assay: ATG_Ahr_CIS: Attagene CIS-FACTORIAL HepG2 Assay for human Aryl Hydrocarbon Receptor (Ahr) (AID 2282930); details: HepG2 AhR cis-factorial reporter transcription; actives raise or lower the signal
Summary of the method: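 Following 24 h of chemical dosing, transfected HepG2 liver cells with cis-driven reporter units were lysed for RNA; reporter mRNA was quantified via RT-PCR and capillary electrophoresis, and responses fitted bidirectionally from DMSO.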

[6] = ATG_AP_1_CIS: Attagene CIS-FACTORIAL HepG2 Assay for human Activator Protein 1 (AP-1) (AID 2282931); details: HepG2 Attagene cis-factorial AP-1 reporter mRNA; actives raise or lower the signal
Summary of the method: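 Transient MRTU transfection of HepG2 → 24 h chemical treatment → RNA isolation, RT-PCR, 6-FAM labelling, HpaI digest → capillary electrophoresis. Fit: bidirectional, DMSO negative control.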

[7] = ATG_AP_2_CIS: Attagene CIS-FACTORIAL HepG2 Assay for human Activator Protein 2 (AP-2) (AID 2282932); details: HepG2 AP-2 cis-reporter, Attagene transcription factor profiling; actives raise or lower the signal
Summary of the method: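 HepG2 cells were transiently transfected with multiple cis-promoter reporter transcription units and dosed for 24 h. Reporter mRNA was measured by RT-PCR with capillary electrophoresis fluorescence; bidirectional fits relative to DMSO baseline.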

[8] = ATG_BRE_CIS: Attagene CIS-FACTORIAL HepG2 Assay for human Bone Morphogenetic Protein (BMP) Response Element (BRE) (AID 2282933); details: HepG2 BMP response element reporter, Attagene transcription factor profiling; actives raise or lower the signal
Summary of the method: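 Endogenous transcription factor activity at a BMP response element was monitored in transfected HepG2 cells 24 h after dosing. Fluorescent RT-PCR products were resolved by capillary electrophoresis, and activity was fitted in both directions versus DMSO.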

[9] = target: Retinoic acid receptor alpha (Homo sapiens) (UniProt P10276); assay: ATG_DR5_RAR_CIS: Attagene CIS-FACTORIAL HepG2 Assay for human Retinoic Acid Receptor Alpha (RARE), DR5 submotif (AID 2282934); details: HepG2 Attagene cis-factorial RARE DR5 reporter, mRNA; actives raise or lower the signal
Summary of the method: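 Transfected HepG2 reporter cells are exposed to chemicals for 24 h. Then RNA is extracted and the DR5 element reporter transcript is measured by RT-PCR and capillary electrophoresis, with bidirectional curve fitting relative to DMSO.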

[10] = target: Transcription factor E2F1 (Homo sapiens) (UniProt Q01094); assay: ATG_E2F_CIS: Attagene CIS-FACTORIAL HepG2 Assay for human E2F Transcription Factor 1 (AID 2282935); details: HepG2 Attagene cis-reporter, E2F reporter RNA transcripts; actives raise or lower the signal
Summary of the method: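 HepG2 cells transiently transfected with multiplexed cis-element reporter units, dosed for 24 h. Reporter mRNA measured by RT-PCR, 6-FAM primer-extension labeling, HpaI digestion and capillary electrophoresis; bidirectional fit versus DMSO baseline.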

[11] = ATG_E_Box_CIS: Attagene CIS-FACTORIAL HepG2 Assay for human Enhancer Box (E-box) (AID 2282936); details: HepG2 E-box cis-reporter transcription, actives raise or lower the signal
Summary of the method: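 HepG2 cells transiently transfected with multiplexed cis-element reporter units sensing endogenous transcription factor activity; 24 h compound exposure. Reporter mRNA measured by RT-PCR, 6-FAM primer extension, HpaI digestion and capillary electrophoresis; bidirectional fit versus DMSO.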

[12] = ATG_M_61_CIS: Attagene CIS-FACTORIAL HepG2 Assay for M61 Transcription Factor (Internal Marker) (AID 2282937); details: HepG2 Attagene CIS-FACTORIAL M61 internal marker reporter; actives raise or lower the signal
Summary of the method: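 Human liver HepG2, transient MRTU transfection (cis promoter elements), 24 h compound. Total RNA → oligo(dT) RT → PCR → FAM label → HpaI → CE. Internal background marker; bidirectional fitting, DMSO = baseline.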

[13] = ATG_EGR_CIS: Attagene CIS-FACTORIAL HepG2 Assay for human Early Growth Response 1 (EGR1) (AID 2282938); details: HepG2 Attagene CIS-FACTORIAL EGR reporter mRNA; actives raise or lower the signal
Summary of the method: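 Transient transfection of human HepG2 with multiple cis-regulated reporter units, chemical exposure 24 h, total RNA isolated. Reverse transcription, PCR, fluorescent labelling and capillary electrophoresis quantify reporter transcripts; activity fitted bidirectionally against DMSO.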

[14] = ATG_M_19_CIS: Attagene CIS-FACTORIAL HepG2 Assay for M19 Transcription Factor (Internal Marker) (AID 2282939); details: HepG2 Attagene CIS-FACTORIAL M19 internal marker reporter; actives raise or lower the signal
Summary of the method: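 Background-control endpoint from a multiplexed HepG2 reporter panel. Cells carrying cis-regulated reporter constructs are treated 24 h, then reporter transcripts are amplified, fluorescently labelled and sized by capillary electrophoresis. DMSO defines baseline.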

[15] = ATG_ERE_CIS: Attagene CIS-FACTORIAL HepG2 Assay for Estrogen Response Element (ERE) (AID 2282940); details: HepG2 ERE cis-reporter, Attagene RNA transcript; actives raise or lower the signal
Summary of the method: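 Cells used were human hepatoma HepG2, transfected with multiple reporter transcription units under cis-regulatory promoters. Reporter mRNA, read 24 h post-dosing via fluorescent RT-PCR products on capillary electrophoresis, was fitted bidirectionally relative to DMSO.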

[16] = ATG_Ets_CIS: Attagene CIS-FACTORIAL HepG2 Assay for human Erythroblast Transformation Specific (ETS) (AID 2282941); details: HepG2 ETS cis-reporter transcription, actives raise or lower the signal
Summary of the method: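 HepG2 cells transiently transfected with cis-promoter reporter transcription units were dosed for 24 h; reporter mRNA was measured by RT-PCR, 6-FAM primer extension, HpaI digestion and capillary electrophoresis, with bidirectional fitting against DMSO baseline.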

[17] = target: Hepatocyte nuclear factor 3-beta (Homo sapiens) (UniProt Q9Y261); assay: ATG_FoxA2_CIS: Attagene CIS-FACTORIAL HepG2 Assay for human Forkhead box A2 (FOXA2) (AID 2282942); details: HepG2 cis-reporter transcription factor activity, 24 h; actives raise or lower the signal
Summary of the method: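 Transient MRTU transfection of HepG2 liver cells; 24 h treatment; total RNA → oligo(dT) RT → PCR → FAM primer extension → HpaI cut → CE. Bidirectional fit vs DMSO.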

[18] = ATG_FoxO_CIS: Attagene CIS-FACTORIAL HepG2 Assay for human Forkhead box O (FoxO) (AID 2282943); details: HepG2 Attagene cis-reporter, FoxO element, mRNA; actives raise or lower the signal
Summary of the method: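 24 h chemical exposure, HepG2 with transient cis-MRTU transfection. RNA extraction, oligo(dT) RT, reporter-specific PCR, primer-extension labelling, HpaI digestion, CE fragment analysis; bidirectional fit, DMSO baseline.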

[19] = ATG_GATA_CIS: Attagene CIS-FACTORIAL HepG2 Assay for human GATA Binding Protein (AID 2282944); details: HepG2 GATA cis-element reporter, Attagene multiplex mRNA; actives raise or lower the signal
Summary of the method: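 Endogenous transcription factor activity was captured through cis-promoter-driven reporters in transfected HepG2 cells. After 24 h exposure, reporter transcripts were quantified by RT-PCR with fluorescent capillary electrophoresis, and responses fitted both directions against DMSO.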

Sequence of Retinoic acid receptor alpha (Homo sapiens) (P10276 whole entry, looked up): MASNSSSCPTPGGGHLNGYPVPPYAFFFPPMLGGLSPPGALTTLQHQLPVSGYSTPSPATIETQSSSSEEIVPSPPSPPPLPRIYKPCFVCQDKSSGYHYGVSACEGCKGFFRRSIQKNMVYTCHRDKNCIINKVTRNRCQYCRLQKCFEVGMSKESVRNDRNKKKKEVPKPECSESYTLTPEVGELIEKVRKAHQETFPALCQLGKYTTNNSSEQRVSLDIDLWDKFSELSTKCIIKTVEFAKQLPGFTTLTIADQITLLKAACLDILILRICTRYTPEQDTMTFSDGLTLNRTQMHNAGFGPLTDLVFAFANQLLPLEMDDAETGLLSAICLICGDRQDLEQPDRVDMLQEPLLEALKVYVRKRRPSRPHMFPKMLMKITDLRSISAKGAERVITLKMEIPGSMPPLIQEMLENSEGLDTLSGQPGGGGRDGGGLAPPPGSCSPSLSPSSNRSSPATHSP
Sequence of Hepatocyte nuclear factor 3-beta (Homo sapiens) (Q9Y261 whole entry, looked up): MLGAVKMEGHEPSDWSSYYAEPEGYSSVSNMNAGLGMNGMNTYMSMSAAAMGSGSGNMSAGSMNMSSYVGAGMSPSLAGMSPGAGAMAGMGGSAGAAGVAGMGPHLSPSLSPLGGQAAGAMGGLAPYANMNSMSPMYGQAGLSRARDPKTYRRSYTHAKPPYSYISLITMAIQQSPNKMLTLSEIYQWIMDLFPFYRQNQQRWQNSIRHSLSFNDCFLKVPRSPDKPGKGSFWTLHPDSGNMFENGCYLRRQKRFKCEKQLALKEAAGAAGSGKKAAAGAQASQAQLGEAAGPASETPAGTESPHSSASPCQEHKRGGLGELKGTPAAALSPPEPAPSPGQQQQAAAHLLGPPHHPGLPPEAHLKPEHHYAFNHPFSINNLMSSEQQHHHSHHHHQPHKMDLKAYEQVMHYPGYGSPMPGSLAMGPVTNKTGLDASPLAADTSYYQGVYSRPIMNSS
Sequence of CCAAT/enhancer-binding protein beta (Homo sapiens) (P17676 whole entry, looked up, the tested form may be a part): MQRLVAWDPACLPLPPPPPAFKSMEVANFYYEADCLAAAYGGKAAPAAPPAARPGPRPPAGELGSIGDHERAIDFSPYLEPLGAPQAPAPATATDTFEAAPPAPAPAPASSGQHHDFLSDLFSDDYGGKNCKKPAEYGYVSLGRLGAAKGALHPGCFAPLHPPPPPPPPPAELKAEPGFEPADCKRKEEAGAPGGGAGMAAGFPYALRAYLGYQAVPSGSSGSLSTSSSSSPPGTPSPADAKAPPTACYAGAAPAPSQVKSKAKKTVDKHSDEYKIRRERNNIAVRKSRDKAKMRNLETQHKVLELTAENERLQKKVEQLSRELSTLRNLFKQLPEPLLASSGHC
Sequence of Aryl hydrocarbon receptor (Homo sapiens) (P35869 whole entry, looked up): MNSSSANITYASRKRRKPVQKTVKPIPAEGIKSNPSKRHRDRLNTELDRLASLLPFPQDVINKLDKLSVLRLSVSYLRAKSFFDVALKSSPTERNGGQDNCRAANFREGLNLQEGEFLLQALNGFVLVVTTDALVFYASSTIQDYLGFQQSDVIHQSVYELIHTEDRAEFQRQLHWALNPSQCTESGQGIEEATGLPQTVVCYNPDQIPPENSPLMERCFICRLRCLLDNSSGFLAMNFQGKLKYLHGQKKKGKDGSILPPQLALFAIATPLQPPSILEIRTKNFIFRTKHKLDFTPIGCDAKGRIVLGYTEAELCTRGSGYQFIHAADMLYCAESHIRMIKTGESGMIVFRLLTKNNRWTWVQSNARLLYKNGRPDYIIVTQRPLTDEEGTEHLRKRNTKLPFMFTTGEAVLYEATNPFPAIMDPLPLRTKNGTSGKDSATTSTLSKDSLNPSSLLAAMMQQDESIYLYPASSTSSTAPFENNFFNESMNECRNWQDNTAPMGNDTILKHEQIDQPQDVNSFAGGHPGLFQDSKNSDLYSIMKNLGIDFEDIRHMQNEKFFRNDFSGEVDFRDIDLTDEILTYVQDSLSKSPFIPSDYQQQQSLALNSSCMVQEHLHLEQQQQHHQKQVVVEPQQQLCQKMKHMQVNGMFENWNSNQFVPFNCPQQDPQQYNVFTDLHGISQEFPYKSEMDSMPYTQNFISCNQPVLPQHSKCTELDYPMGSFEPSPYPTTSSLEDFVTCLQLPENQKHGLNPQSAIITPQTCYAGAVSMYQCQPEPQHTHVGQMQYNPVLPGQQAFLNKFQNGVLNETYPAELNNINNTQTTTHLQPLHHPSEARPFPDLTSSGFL
Sequence of Transcription factor E2F1 (Homo sapiens) (Q01094 whole entry, looked up): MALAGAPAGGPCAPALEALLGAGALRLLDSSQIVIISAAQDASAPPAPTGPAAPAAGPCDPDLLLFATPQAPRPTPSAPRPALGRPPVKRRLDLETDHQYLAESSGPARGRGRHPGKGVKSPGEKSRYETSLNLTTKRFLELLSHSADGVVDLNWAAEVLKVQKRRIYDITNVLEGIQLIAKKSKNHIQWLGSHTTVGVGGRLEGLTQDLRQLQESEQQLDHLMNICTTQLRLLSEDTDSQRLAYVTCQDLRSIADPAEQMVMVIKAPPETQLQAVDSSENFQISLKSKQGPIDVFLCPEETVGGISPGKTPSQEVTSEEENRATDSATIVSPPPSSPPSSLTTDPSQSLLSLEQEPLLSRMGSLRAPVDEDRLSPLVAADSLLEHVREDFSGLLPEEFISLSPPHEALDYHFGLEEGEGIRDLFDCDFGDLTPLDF

With CC(C)CC=C(C=O)c1ccccc1 the AC50 [1] was 24.1 µM (active), the outcome [2] was “inactive” and the outcome [3] was “inactive”. For the same compound, the AC50 [4] was 84.9 µM (active), the outcome [5] was “inactive” and the AC50 [6] was 100 µM (active). The outcome [7] was “inactive”, the outcome [8] was “inactive” and the outcome [9] was “inactive”. For the same compound, the outcome [10] was “inactive”, the outcome [11] was “inactive” and the outcome [12] was “inactive”. The outcome [13] was “inactive”, the outcome [14] was “inactive” and the AC50 [15] was 35.2 µM (active). The outcome [16] was “inactive”, the outcome [17] was “inactive” and the outcome [18] was “inactive”. For the same compound, the outcome [19] was “inactive”.
In the case of Cc1cccc(C)n1, the outcome [1] is reported as “inactive”, the outcome [2] is reported as “inactive” and the outcome [3] is reported as “inactive”. For the same compound, the outcome [4] was “inactive”, the outcome [5] was “inactive” and the outcome [6] was “inactive”. For the same compound, the outcome [7] was “inactive”, the outcome [8] was “inactive” and the outcome [9] was “inactive”. For the same compound, the outcome [10] was “inactive”, the outcome [11] was “inactive” and the outcome [12] was “inactive”. For the same compound, the outcome [13] was “inactive”, the outcome [14] was “inactive” and the outcome [15] was “inactive”. For the same compound, the outcome [16] was “inactive”, the outcome [17] was “inactive” and the outcome [19] was “inactive”.
With CCOCN(C(=O)CS(=O)(=O)O)c1c(C)cccc1CC the outcome [1] was “inactive”, the outcome [2] was “inactive” and the outcome [4] was “inactive”. The outcome [5] was “inactive”, the outcome [6] was “inactive” and the outcome [7] was “inactive”. The outcome [8] was “inactive”, the outcome [10] was “inactive” and the outcome [11] was “inactive”. For the same compound, the outcome [12] was “inactive”, the outcome [13] was “inactive” and the outcome [14] was “inactive”. The outcome [15] was “inactive”, the outcome [16] was “inactive” and the outcome [19] was “inactive”.
With CCN(CC)c1ccc(N=Nc2ccccc2)cc1 the AC50 [1] was 50 µM (active), the outcome [2] was “inactive” and the outcome [3] was “inactive”. The outcome [4] was “inactive”, the AC50 [5] was 5.68 µM (active) and the AC50 [6] was 72.7 µM (active). For the same compound, the outcome [7] was “inactive”, the AC50 [8] was 78.8 µM (active) and the outcome [9] was “inactive”. The outcome [10] was “inactive”, the outcome [12] was “inactive” and the AC50 [13] was 12.3 µM (active). For the same compound, the outcome [14] was “inactive”, the outcome [15] was “inactive” and the outcome [16] was “inactive”. The AC50 [17] was 26.9 µM (active) and the outcome [19] was “inactive”.
